Records with an inconclusive call do not appear. Activity calls are given as the source filed them. Unless noted, calls follow the shape of the dose curve; as a rule, active = well fitted curve in the direction sought with a large enough effect in the repeat runs; inconclusive = weak or mixed curves; inactive = no such curve, though single readings can be large; an effect the other way counts as inactive or inconclusive.
What was measured:
[1] = qHTS assay to identify small molecule phospholipidosis (PLD) inducers (AID 1259344; active = well fitted curve in the direction sought with a large enough effect; an effect the other way counts as inactive or inconclusive)
In short: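 Quantitative HTS in HepG2: compound plus LipidTOX Red dye for 24 h, paraformaldehyde fixation with Hoechst 33342, widefield high-content imaging; amiodarone as positive and DMSO as negative control.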

[2] = qHTS assay to identify small molecule HDAC inhibitors (AID 1259364);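 also: wild-type HCT-116 cells with endogenous class I/II HDAC activity; top concentration of the series differs between compounds; nearly all actives have a fitted effect of over 45% in size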
In short: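 Read-out: luminescence of HDAC-Glo I/II reagent, 30 min RT, reflecting class I/II deacetylase activity in whole HCT-116 cells pre-exposed 2 h to DMSO-dissolved compounds.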

[3] = qHTS assay to identify small molecule HDAC inhibitors - cell viability counter screen (AID 1259365); also: series mostly up to about 92 µM; nearly all actives have a fitted effect of over 50% in size
In short: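 Following a 2hr exposure of overnight-plated wild-type HCT-116 cells to DMSO-delivered compounds, CellTiter-Glo was added and luminescence recorded after 30min at room temperature.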

[4] = qHTS assay to identify small molecule agonists of the sonic hedgehog signaling (Shh) pathway - cell viability counter screen (AID 1259366); also: nearly all actives have a fitted effect of over 50% in size; also: potency is read from the fitted curve at half-maximal effect
In short: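 After a 4hr attachment at 37C, NIH/3T3 cells bearing an integrated Gli1-driven luciferase reporter were dosed with compounds. Treatment lasted 24hr, with the final hour including CellTiter-Fluor for a fluorescence viability measurement.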

[5] = qHTS assay to identify small molecule antagonists of the sonic hedgehog signaling (Shh) pathway (AID 1259369; calls by dose curve; also: nearly all actives have a fitted effect of over 45% in size; also: potency is read from the fitted curve at half-maximal effect)
In short: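 For antagonist detection, the reporter line received test compounds together with conditioned medium, incubated 24hr at 37 C, 5% CO2, then luminescence was recorded following 30min room-temperature luciferase reagent incubation.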

[6] = target: Estrogen receptor beta (Homo sapiens) (UniProt Q92731); test: qHTS assay to identify small molecule agonists of the estrogen receptor beta (ER-beta) signaling pathway (AID 1259377; active = well fitted activation curve with a large enough effect in the signal ratio in the repeat runs, not every such curve was filed as active; the % refers to the signal ratio)
In short: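 In HEK293T cells bearing a UAS-beta-lactamase reporter under ER-beta control, DMSO-delivered compounds were incubated for 16 hr at 37C. Activity was detected as fluorescence 2 hours after LiveBLAzer B/G FRET substrate addition.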

[7] = target: Estrogen receptor beta (Homo sapiens) (UniProt Q92731); test: qHTS assay to identify small molecule antagonists of the estrogen receptor beta (ER-beta) signaling pathway (AID 1259378; active = well fitted inhibition curve with a large enough effect in the signal ratio in the repeat runs, not every such curve was filed as active; the % refers to the signal ratio; also: potency is read from the fitted curve at half-maximal effect)
In short: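 ER-beta-UAS-bla HEK293T cells in 2% charcoal-stripped FBS medium treated with compound plus 1nM final 17-beta-estradiol for 16 hr at 37C. Beta-lactamase reporter read by FRET substrate fluorescence after 2 hours at room temperature.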

[8] = qHTS assay to identify small molecule agonists of the androgen receptor (AR) signaling pathway in the presence of an antagonist - cell viability counter screen (AID 1259379);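 also: MDA-kb2 human breast cancer cells carrying an MMTV luciferase reporter; series mostly up to about 92 µM; nearly all actives have a fitted effect of over 25% in size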
In short: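 Seed MDA-kb2 at 3,000 cells/well; incubate 5 hr, 37C, 0% CO2. Add nilutamide to 3.0uM final, then pin compounds at 15 concentrations. Incubate 16 hr. Add CellTiter-Fluor at 15 hr, read fluorescence after 1 hr.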

[9] = qHTS assay to identify small molecule agonists of the estrogen receptor beta (ER-beta) signaling pathway - cell viability counter screen (AID 1259380); also: nearly all actives have a fitted effect of over 30% in size; also: potency is read from the fitted curve at half-maximal effect
In short: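 CellTiter-Glo read, 30 min RT, same wells as bla assay; cells ER-beta-UAS-bla HEK293T; 16 hr compound, 37C; medium 2% charcoal-stripped FBS.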

[10] = qHTS assay to identify small molecule antagonists of the estrogen receptor beta (ER-beta) signaling pathway - cell viability counter screen (AID 1259382); also: series mostly up to about 92 µM; nearly all actives have a fitted effect of over 55% in size
In short: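 In this multiplexed counter screen, cells were seeded at 2,000 per well in medium with 2% charcoal-stripped FBS and incubated 6 hr before compound and 1nM final E2 were added. Sixteen hours later, ATP-based luminescence reported viability.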

[11] = qHTS assay to identify small molecule agonists or antagonists of the thyroid stimulating hormone receptor (TSHR) signaling pathway - wild type cell line counter screen (AID 1259384; calls by dose curve; also: potency is read from the fitted curve at half-maximal effect)
In short: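 Wild-type Hek293 cells, 800/well, 18 h at 37C, then compound with Ro20-1724 for 30 min RT. cAMP by HTRF (cAMP-d2/anti-cAMP cryptate), 1 h RT, fluorescence read. 15 concentrations, triplicates.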

[12] = target: Thyrotropin receptor (Homo sapiens) (UniProt P16473); test: qHTS assay to identify small molecule antagonists of the thyroid stimulating hormone receptor (TSHR) signaling pathway (AID 1259385; calls by dose curve; also: nearly all actives have a fitted effect of over 20% in size)
In short: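 TSHR-HEK293 cells (800/well) plated 18 h, then compounds with Ro20-1724 and TSH at 1.5 ng/mL final, 30 min at room temperature. cAMP quantified by HTRF (cAMP-d2/anti-cAMP-cryptate, 1 h); 15 concentrations in triplicate.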

[13] = qHTS assay to identify small molecule agonists of the estrogen receptor alpha (ER-alpha) signaling pathway in the presence of an antagonist - cell viability counter screen (AID 1259386);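 also: series mostly up to about 92 µM; cells exposed to compounds for 22 h at 37 °C before the viability read; nearly all actives have a fitted effect of over 30% in size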
In short: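 Viability counter screen using VM7Luc4E2 (full-length ER-alpha, four ERE-luciferase). The cells were treated with compounds alongside ICI-182,780 10.0nM for 22hr, and live-cell protease fluorescence was quantified with CellTiter-Fluor.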

[14] = qHTS assay to identify small molecule antagonists of the sonic hedgehog signaling (Shh) pathway - cell viability counter screen (AID 1259367); also: nearly all actives have a fitted effect of over 55% in size; also: potency is read from the fitted curve at half-maximal effect
In short: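 Seed 3T3 Gli1-Luc cells at 2,000 per well; incubate 4 hr; add compound in DMSO, then conditioned medium; incubate at 37C with 5% CO2; add CellTiter-Fluor after 23 hr; read fluorescence 1 hr later.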

[15] = qHTS assay to identify small molecule agonists of the sonic hedgehog signaling (Shh) pathway (AID 1259368; calls by dose curve;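 also: NIH/3T3-derived 3T3Gli1-Luc cells carrying a stable Gli1-driven firefly luciferase reporter; series mostly up to about 92 µM; nearly all actives have a fitted effect of over 15% in size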)
In short: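 A Gli1 transcriptional response element controlled firefly luciferase in 3T3Gli1-Luc cells. Compounds and a positive control were added 4 hr after plating, and cells were incubated a further 24 hr at 37 C before luminescence detection.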

[16] = target: Progesterone receptor (Homo sapiens) (UniProt P06401); test: qHTS assay to identify small molecule agonists of the progesterone receptor (PR) signaling pathway (AID 1346784; calls by dose curve; also: nearly all actives have a fitted effect of over 30% in size)
In short: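 Using charcoal-stripped serum (2%) to limit endogenous steroids, PR-UAS-bla HEK 293T cells received compounds for 16 hr at 37C after 6 hr plating; beta-lactamase FRET fluorescence was recorded following 2 hr substrate loading at room temperature.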

[17] = target: Progesterone receptor (Homo sapiens) (UniProt P06401); test: qHTS assay to identify small molecule antagonists of the progesterone receptor (PR) signaling pathway (AID 1346795; active = well fitted inhibition curve with a large enough effect in the signal ratio in the repeat runs, not every such curve was filed as active; the % refers to the signal ratio; also: potency is read from the fitted curve at half-maximal effect)
In short: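 Inhibition of R5020-induced (1 nM final) beta-lactamase reporter signal in PR-UAS-bla HEK293T cells was scored by FRET fluorescence after overnight (16 hr) compound treatment.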

[18] = target: Estrogen receptor (Homo sapiens) (UniProt P03372); test: qHTS assay to identify small molecule agonists of the estrogen receptor alpha (ER-alpha) signaling pathway in the presence of an antagonist (AID 1259383; calls by dose curve; also: top concentration of the series differs between compounds; nearly all actives have a fitted effect of over 15% in size)
In short: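 Stably transfected VM7Luc4E2 reporter cells, kept 5 days in charcoal-stripped serum, received ICI-182,780 at 10.0nM final before compound addition. Following 22hr incubation at 37C and 5% CO2, luciferase signal was read by luminescence.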
% is scaled to controls: 0 for no effect and ±100 for the full control effect.

Sequence of Progesterone receptor (Homo sapiens) (P06401 whole entry, looked up): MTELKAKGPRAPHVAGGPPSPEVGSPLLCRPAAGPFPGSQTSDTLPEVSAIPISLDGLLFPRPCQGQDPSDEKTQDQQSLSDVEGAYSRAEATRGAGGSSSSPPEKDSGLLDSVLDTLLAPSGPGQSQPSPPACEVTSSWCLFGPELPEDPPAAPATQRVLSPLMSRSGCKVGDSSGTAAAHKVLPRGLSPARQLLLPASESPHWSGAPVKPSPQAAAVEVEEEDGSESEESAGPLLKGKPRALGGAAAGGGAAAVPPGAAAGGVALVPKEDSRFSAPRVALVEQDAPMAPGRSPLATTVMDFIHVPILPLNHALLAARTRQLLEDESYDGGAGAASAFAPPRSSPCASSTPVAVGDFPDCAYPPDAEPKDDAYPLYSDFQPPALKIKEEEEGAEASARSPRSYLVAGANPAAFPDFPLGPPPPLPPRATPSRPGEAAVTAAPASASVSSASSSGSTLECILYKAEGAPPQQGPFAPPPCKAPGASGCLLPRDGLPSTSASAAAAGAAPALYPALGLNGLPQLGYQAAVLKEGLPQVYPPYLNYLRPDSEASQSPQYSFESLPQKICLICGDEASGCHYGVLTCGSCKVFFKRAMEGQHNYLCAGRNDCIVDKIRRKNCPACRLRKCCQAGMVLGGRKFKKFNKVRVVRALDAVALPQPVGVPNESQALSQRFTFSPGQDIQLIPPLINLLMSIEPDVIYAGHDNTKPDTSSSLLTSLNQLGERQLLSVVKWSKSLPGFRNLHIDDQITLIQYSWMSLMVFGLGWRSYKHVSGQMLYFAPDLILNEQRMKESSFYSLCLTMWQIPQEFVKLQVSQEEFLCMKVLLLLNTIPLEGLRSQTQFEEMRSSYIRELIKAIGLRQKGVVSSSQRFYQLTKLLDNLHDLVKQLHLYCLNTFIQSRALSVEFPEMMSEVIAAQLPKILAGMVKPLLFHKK
Sequence of Thyrotropin receptor (Homo sapiens) (P16473 whole entry, looked up): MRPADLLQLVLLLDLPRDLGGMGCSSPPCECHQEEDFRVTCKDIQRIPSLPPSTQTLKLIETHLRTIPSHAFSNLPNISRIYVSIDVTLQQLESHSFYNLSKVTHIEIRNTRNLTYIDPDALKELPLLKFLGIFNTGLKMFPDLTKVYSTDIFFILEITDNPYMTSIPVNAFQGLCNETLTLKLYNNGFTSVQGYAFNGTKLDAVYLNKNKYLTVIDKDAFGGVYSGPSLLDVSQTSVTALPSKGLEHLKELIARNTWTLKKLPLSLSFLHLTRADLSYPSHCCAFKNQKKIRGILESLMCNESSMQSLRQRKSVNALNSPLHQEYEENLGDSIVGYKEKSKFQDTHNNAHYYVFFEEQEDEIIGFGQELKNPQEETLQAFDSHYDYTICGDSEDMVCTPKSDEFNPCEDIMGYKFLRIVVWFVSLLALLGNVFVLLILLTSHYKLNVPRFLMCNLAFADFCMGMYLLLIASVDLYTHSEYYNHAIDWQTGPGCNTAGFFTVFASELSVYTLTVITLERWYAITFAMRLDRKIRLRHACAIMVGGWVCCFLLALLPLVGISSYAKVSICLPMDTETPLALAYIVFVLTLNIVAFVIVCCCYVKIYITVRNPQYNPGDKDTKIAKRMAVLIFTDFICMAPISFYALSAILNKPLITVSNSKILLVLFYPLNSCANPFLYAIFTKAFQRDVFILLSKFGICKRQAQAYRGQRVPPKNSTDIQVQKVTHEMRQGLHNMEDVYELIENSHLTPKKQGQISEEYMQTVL
Sequence of Estrogen receptor beta (Homo sapiens) (Q92731 whole entry, looked up): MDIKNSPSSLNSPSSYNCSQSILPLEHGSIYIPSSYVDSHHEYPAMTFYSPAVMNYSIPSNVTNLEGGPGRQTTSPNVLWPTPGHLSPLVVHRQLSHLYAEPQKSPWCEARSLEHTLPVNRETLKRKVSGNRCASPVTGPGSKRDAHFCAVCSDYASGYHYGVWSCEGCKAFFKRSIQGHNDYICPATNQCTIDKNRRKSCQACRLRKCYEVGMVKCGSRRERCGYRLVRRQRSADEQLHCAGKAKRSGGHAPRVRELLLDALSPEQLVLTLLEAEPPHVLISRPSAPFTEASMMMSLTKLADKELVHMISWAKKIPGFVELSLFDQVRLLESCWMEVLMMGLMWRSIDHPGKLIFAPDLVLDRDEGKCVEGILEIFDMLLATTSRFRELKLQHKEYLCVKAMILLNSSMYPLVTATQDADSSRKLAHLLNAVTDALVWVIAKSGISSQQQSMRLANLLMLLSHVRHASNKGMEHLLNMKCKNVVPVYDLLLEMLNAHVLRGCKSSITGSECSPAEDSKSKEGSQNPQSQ
Sequence of Estrogen receptor (Homo sapiens) (P03372 whole entry, looked up): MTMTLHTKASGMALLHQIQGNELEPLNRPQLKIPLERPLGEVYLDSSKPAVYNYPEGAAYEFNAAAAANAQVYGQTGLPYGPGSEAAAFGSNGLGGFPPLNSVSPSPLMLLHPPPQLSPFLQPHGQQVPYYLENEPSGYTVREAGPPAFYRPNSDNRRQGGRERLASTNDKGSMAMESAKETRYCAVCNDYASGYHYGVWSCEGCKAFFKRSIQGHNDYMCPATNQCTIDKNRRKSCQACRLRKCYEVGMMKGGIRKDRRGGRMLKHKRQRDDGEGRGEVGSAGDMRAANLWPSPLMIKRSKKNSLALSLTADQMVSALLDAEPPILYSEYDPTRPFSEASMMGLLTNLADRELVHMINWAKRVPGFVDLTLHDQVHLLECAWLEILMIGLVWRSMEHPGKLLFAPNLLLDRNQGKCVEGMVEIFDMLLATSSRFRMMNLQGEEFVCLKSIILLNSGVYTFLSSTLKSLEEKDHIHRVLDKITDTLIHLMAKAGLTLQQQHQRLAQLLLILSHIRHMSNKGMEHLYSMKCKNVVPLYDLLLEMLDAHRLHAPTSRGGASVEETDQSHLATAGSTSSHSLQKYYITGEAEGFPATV

Cn1c(NCCN(CCO)CCCc2ccc([N+](=O)[O-])cc2)cc(=O)n(C)c1=O
inactive: Potency [1] | Potency [2] | outcome [3] | Potency [4] | Potency [5] | Potency [6] | Potency [7] | Potency [8] | Potency [9] | Potency [10] | Potency [11] | Potency [12] | Potency [13]

CC(C)(C)C(=O)OCOP(=O)(COCCn1cnc2c(N)ncnc21)OCOC(=O)C(C)(C)C
active: Potency [4] 10.6 µM | Potency [14] 9.44 µM | Potency [5] 2.98 µM | Potency [9] 9.44 µM
inactive: Potency [1] | Potency [2] | outcome [3] | outcome [15] | Potency [6] | Potency [7] | Potency [10] | Potency [11] | Potency [12] | Potency [13] | outcome [16]

CN(C)C/C=C(/c1ccc(Br)cc1)c1cccnc1
inactive: Potency [1] | outcome [3] | Potency [4] | outcome [15] | Potency [8] | Potency [9] | Potency [10] | Potency [11] | Potency [12] | Potency [13] | outcome [16]

Cl/C(=C\n1cncn1)c1ccc(Cl)cc1Cl
inactive: Potency [1] | Potency [2] | outcome [3] | outcome [15] | Potency [5] | Potency [8] | Potency [9] | Potency [10] | Potency [11] | Potency [12] | Potency [13] | outcome [16]

CN(C(=O)CCCOc1ccc2[nH]c(=O)ccc2c1)C1CCCCC1
inactive: Potency [1] | Potency [2] | Potency [4] | Potency [14] | Potency [6] | Potency [8] | Potency [9] | Potency [10] | Potency [11] | Potency [12] | Potency [13] | outcome [16]

Oc1ccc(C(O)CNCCCCCCNCC(O)c2ccc(O)c(O)c2)cc1O (stereo unspecified)
inactive: Potency [1] | Potency [2] | outcome [3] | outcome [15] | Potency [5] | Potency [9] | Potency [10] | Potency [12] | Potency [17]
active: Potency [14] 29.8 µM | Potency [11] 6.19 µM

O=C(O)Cc1cc(I)c(Oc2ccc(O)c(I)c2)c(I)c1
inactive: Potency [1] | outcome [3] | Potency [4] | Potency [14] | outcome [15] | Potency [5] | Potency [8] | Potency [10] | Potency [12] | Potency [13] | outcome [16]

CC(Cc1cccc(C(F)(F)F)c1)NCCOC(=O)c1ccccc1 (stereo unspecified)
inactive: Potency [1] | Potency [2] | outcome [3] | Potency [4] | Potency [14] | outcome [15] | Potency [8] | Potency [10] | Potency [11] | Potency [12] | Potency [13] | outcome [16]

CN1CCC[C@@H]1c1cccnc1
inactive: Potency [1] | Potency [2] | outcome [3] | Potency [4] | Potency [14] | outcome [15] | Potency [5] | Potency [8] | Potency [9] | Potency [10] | Potency [13] | outcome [16] | Potency [17]

CCN(CCO)CCCC(C)Nc1ccnc2cc(Cl)ccc12 (stereo unspecified)
inactive: Potency [1] | activity change, negative = inhibition [2] 16.3% [at 8.39 µM] | activity change, negative = cytotoxicity [3] 0.62% [at 8.39 µM] | viability change, negative = cytotoxic [4] -3.56% [at 8.39 µM] | activity change [15] 0.0324% [at 8.39 µM] | activity change, negative = inhibition [5] 5.56% [at 8.39 µM] | activity change, negative = cytotoxicity [8] -1.54% [at 8.39 µM] | activity change, negative = cytotoxicity [9] 3.81% [at 8.39 µM] | activity change, negative = cytotoxicity [10] -2.09% [at 8.39 µM] | cAMP activity change [11] -5.44% [at 8.39 µM, active compounds read high] | activity change, negative = inhibition [12] -2.73% [at 8.39 µM] | activity change, negative = cytotoxicity [13] -3.53% [at 8.39 µM] | activity change, negative = inhibition [17] 1.96% [at 8.39 µM]

O=S1(=O)c2cccc3cccc(c23)N1CCCN1CCN(c2ccc(F)cc2)CC1
active: Potency [17] 18.8 µM
inactive: Potency [1] | Potency [2] | outcome [3] | Potency [4] | outcome [15] | Potency [5] | Potency [6] | Potency [8] | Potency [10] | Potency [18] | Potency [12] | Potency [13] | outcome [16]

CC(O)C1CCCCC1 (stereo unspecified)
inactive: Potency [2] | outcome [3] | Potency [4] | Potency [14] | outcome [15] | Potency [5] | Potency [6] | Potency [7] | Potency [8] | Potency [9] | Potency [10] | Potency [11] | Potency [12] | Potency [13] | outcome [16] | Potency [17]

CC(=O)OC/C=C/c1ccccc1
inactive: Potency [2] | outcome [3] | Potency [4] | Potency [14] | outcome [15] | Potency [5] | Potency [6] | Potency [7] | Potency [8] | Potency [9] | Potency [10] | Potency [11] | Potency [12] | Potency [13] | outcome [16] | Potency [17]

O=C1[C@H](CC[C@H](O)c2ccc(F)cc2)[C@@H](c2ccc(O)cc2)N1c1ccc(F)cc1
inactive: Potency [1] | outcome [3] | Potency [14] | outcome [15] | Potency [5] | Potency [6] | Potency [8] | Potency [9] | Potency [10] | Potency [18] | Potency [12] | Potency [13]

S=C(S)NCCNC(=S)S
inactive: Potency [2] | outcome [3] | Potency [4] | Potency [14] | outcome [15] | Potency [5] | Potency [6] | Potency [7] | Potency [8] | Potency [10] | Potency [11] | Potency [12] | Potency [13] | outcome [16]

CC(C)NCC(O)c1cc(O)cc(O)c1 (stereo unspecified)
inactive: Potency [1] | Potency [2] | outcome [3] | Potency [4] | Potency [14] | outcome [15] | Potency [5] | Potency [8] | Potency [9] | Potency [10] | Potency [12] | Potency [13] | outcome [16] | Potency [17]
active: Potency [11] 8.1 µM

CC1(C)CCC(C)(C)c2cc(NC(=O)c3ccc(C(=O)O)cc3)ccc21
inactive: Potency [1] | outcome [15] | Potency [5] | Potency [6] | Potency [8] | Potency [10] | Potency [12] | Potency [13] | outcome [16]
active: Potency [7] 18.8 µM | Potency [17] 16.8 µM

Cc1ccccn1
inactive: Potency [1] | Potency [2] | outcome [15] | Potency [5] | Potency [6] | Potency [7] | Potency [8] | Potency [9] | Potency [10] | Potency [13] | outcome [16]

Cc1cc(CC(=O)O)c(C)n1-c1ccc(Cl)cc1
inactive: Potency [1] | Potency [2] | outcome [3] | Potency [4] | Potency [14] | outcome [15] | Potency [6] | Potency [8] | Potency [10] | Potency [11] | Potency [12] | Potency [13] | outcome [16] | Potency [17]
